Bioassay records from PubChem.
AmpC inh no detg – qHTS Inhibitors of AmpC Beta-Lactamase (assay without detergent); Potency, µM (highest dose often 57.1 µM), hits mostly inhibitors; P00811; AmpC nitrocefin hydrolysis, absorbance 480 nm, 0.0001% Triton; actives 0.52% (n = 330,000); AID 485341, 2010; further: nearly all actives have a fitted effect of over 20% in size
Target sequence (P00811 whole entry, looked up): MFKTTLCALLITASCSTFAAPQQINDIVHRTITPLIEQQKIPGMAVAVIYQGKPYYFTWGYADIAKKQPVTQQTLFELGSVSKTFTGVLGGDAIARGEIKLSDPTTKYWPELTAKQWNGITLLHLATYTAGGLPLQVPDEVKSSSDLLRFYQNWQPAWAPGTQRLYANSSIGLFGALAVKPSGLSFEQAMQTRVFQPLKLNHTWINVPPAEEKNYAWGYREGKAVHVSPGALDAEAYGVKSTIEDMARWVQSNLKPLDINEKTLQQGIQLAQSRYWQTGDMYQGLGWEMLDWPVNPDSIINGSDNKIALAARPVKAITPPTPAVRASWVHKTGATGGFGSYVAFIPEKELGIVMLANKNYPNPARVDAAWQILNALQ
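20 mM phosphate pH 7.0 + 0.01% (detergent screen) or 0.0001% Triton X-100; 5.3 nM AmpC reagent; cpd preinc 15 min RT; nitrocefin (800 uM stock) to start; A480 q20 s × 4 min; Activity was normalised to no-enzyme and no-compound control wells.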
AmpC inh detg – qHTS Inhibitors of AmpC Beta-Lactamase (assay with detergent). P00811. AmpC hydrolysis of nitrocefin, absorbance 480 nm, 0.01% Triton. Potency, µM (doses to about 114 µM), actives largely listed as inhibitors. actives 0.041% (n = 370,000). AID 485294, 2010; further: nearly all actives have a fitted effect of over 25% in size
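AmpC (5.3 nM in the dispensed reagent) in 20 mM phosphate pH 7.0 with 0.01% (detergent screen) or 0.0001% Triton X-100 was preincubated with compounds for 15 min at room temperature. Nitrocefin was then added from an 800 uM solution, and hydrolysis was followed at 480 nm.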
Giardia FBPA inh – qHTS Assay for Inhibitors of Fructose-1,6-bisphosphate Aldolase from Giardia Lamblia. A8B2U2. purified Giardia FBPA. Potency, µM (doses to about 59.6 µM), most hits filed as inhibitors. actives 0.71% (n = 290,000). AID 2451, 2010; further: nearly all actives have a fitted effect of over 55% in size
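40 nM FBPA preincubated 10 min at RT with compound (up to 57.5 uM final), then substrate plus GAPDH/TPI/NAD/arsenate coupling and diaphorase/resazurin added. Fluorescence read after 20 min at RT, 525/598 nm.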
Sm TGR block – qHTS Assay for the Inhibitors of Schistosoma Mansoni Peroxiredoxins; purified TGR, DTNB reduction, TNB absorbance 405 nm; Potency, µM (doses to about 114 µM), hits mostly inhibitors; actives 3% (n = 360,000); further: nearly all actives have a fitted effect of over 60% in size
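First, TGR (20 nM dispensed) and NADPH were mixed with compound. Second, a 15 min room-temperature incubation followed. Third, further NADPH and then DTNB were added to start the reaction. Finally, TNB absorbance was monitored kinetically.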
Hits are given with their value; . = inactive; ? = inconclusive; / = not tested or not shown; [ ] = dose if it differs, or a comment. Rows were chosen to be rich in hits. Some 3.6% of all compounds tested hit in one or more screens of this group. The call rests on the fitted dose curve; in most records, active means well fitted curve in the direction sought with a large enough effect; inconclusive means small, poorly fitted or top-dose-only effect, or another doubt; inactive means no such curve, though single readings can be large; an effect the other way counts as inactive or inconclusive.

SMILES | AmpC inh no detg | AmpC inh detg | Giardia FBPA inh | Sm TGR block
Cc1nnc(N=c2ssnc2Cl)o1 | . | . | / | 28µM
CCOC(=O)N1CCN(Cc2nc3cc(NC(=O)c4ccco4)ccc3n2C)CC1 | . | . | / | 50µM
Cc1nc2c(oc3ccccc32)c(=O)o1 | . | . | . | 11.2µM
COC(=O)CSC1=NS(=O)(=O)c2ccccc21 | . | . | . | 2.5µM
CN(C)c1ccc(NC(=O)c2ccc([N+](=O)[O-])cc2Cl)cc1 | . | 100µM | . | .
Cc1nc(NC(=O)c2ccccc2)sc1-c1csc(Nc2cccc(Cl)c2)n1 | 14µM | . | . | .
Cc1ccc(N/N=C(\C#N)C(N)=S)c(C)c1 | 3.55µM | . | . | ?
O=S1(=O)c2ccccc2N(Cc2cccc(Cl)c2)c2ccccc21 | / | . | / | .
CCOC(=O)c1ccccc1OC(=O)CS(=O)c1ccccc1[N+](=O)[O-] (configuration not stated) | . | . | . | /
Cc1cccc(-n2nc3c(c2NC(=O)c2ccco2)CSC3)c1C | . | . | . | 45µM
CCOC(=O)N/N=C(C)/C=C/c1ccco1 | . | . | . | 31.6µM
Cn1cccc1C(=O)OCC(=O)NC(=O)c1ccc(Cl)cc1 | . | / | / | /
COc1ccc(C2C(C#N)=C(C)NC3=C2C(=O)c2ccccc23)cc1 (configuration not stated) | . | . | . | .
CN(C)c1cccc(C(=O)OCc2cc(=O)oc3cc(O)ccc23)c1 | 17.8µM | . | . | .
NC(=O)c1cccc2ccccc12 | . | . | . | .
COc1ccccc1NC(=O)CN(Cc1ccco1)C(=O)c1cc2ccccc2o1 | .[11.4 µM] | . | . | 22µM
Cc1c(C(=O)NC2CCCCC2C)oc2ccccc12 (configuration not stated) | . | . | / | 0.562µM
Cc1occc1C(=O)Nc1cc(S(=O)(=O)N2CCOCC2)ccc1OC(C)C | . | . | / | .
CCOC(=O)COc1ccc(CC)cc1C(=O)c1ccn2nc(-c3ccccc3)cc2n1 | / | . | / | .
COCCNc1oc(/C=C/c2ccccc2OC)nc1S(=O)(=O)c1ccccc1 | . | . | . | 13µM
Cc1ccccc1OCC(=O)NCC(c1ccc(Cl)cc1)N1CCCCC1 (configuration not stated) | / | . | / | .
COc1ccc(N2CCN(C(c3cc(OC)ccc3OC)c3nnnn3Cc3ccco3)CC2)cc1 (configuration not stated) | . | . | ? | .
N#Cc1c(-c2ccco2)cc(-c2ccc(F)cc2)nc1N | . | . | . | 6.31µM
O=C(O)c1ccc(S(=O)(=O)N(Cl)Cl)cc1 | / | / | . | /
NC(N)=Nc1ccc2[nH]c3c(c2c1)C[C@@]1(O)[C@H]2Cc4ccc(O)c5c4[C@@]1(CCN2CC1CC1)[C@H]3O5 | . | . | . | 0.794µM
SMILES | AmpC inh no detg | AmpC inh detg | Giardia FBPA inh | Sm TGR block
COc1ccc2c(COC(=O)c3cccc(S(=O)(=O)NCC(C)C)c3)cc(=O)oc2c1 | . | . | . | 89.1µM
Cc1ccc(S(=O)(=O)n2nc(OC(=O)c3cccc(F)c3)cc2N)cc1 | . | . | . | 13µM
CC(C)Sc1oc(-c2ccco2)nc1S(=O)(=O)c1ccc(F)cc1 | . | . | ? | 17.8µM
O=C(CN1CCN(c2ccccc2F)CC1)c1ccc(O)c(O)c1 | . | . | ? | ?
CN(C)CC(C(=O)c1ccccc1)c1ccccc1 (configuration not stated) | . | ? | . | 35µM
COC(=O)c1ccccc1S(=O)(=O)N1CCC(C(=O)NCCC2=CCCCC2)CC1 | . | . | / | .
Cc1ccc(-c2ccc(CCC(=O)O)n2-c2ccc(C(C)C)cc2)cc1 | / | . | / | 40µM
Nc1nc(Nc2ccccc2F)nc(N2CCOCC2)c1[N+](=O)[O-] | . | . | . | .
CCOc1ccc(OCCC(=O)OCC(=O)N2CCN(S(=O)(=O)c3ccc(C)cc3)CC2)cc1 | . | . | / | 50µM
Cc1oc(-c2cccc(Cl)c2)nc1CS(=O)(=O)CC(=O)NC1CCCC1 | . | . | . | 45µM
COc1ccc(-c2ccc(C#N)c(SCC(=O)NC3CC3)n2)cc1OC | . | . | . | .
COCCNc1oc(-c2ccccc2)nc1S(=O)(=O)c1ccc(Br)cc1 | / | . | / | .
Cc1ccc(NS(=O)(=O)c2cc(C(=O)Nc3cccnc3)ccc2C)cc1 | 28µM | . | / | .
CCOC(=O)c1ccc(CN2C(=O)c3ccccc3S2(=O)=O)cc1 | . | . | . | .
COC(=O)c1ccc(C(=O)NC2CCSc3ccccc32)cc1 (configuration not stated) | . | . | . | .
CCOc1ccccc1NC(=O)C(CC)Sc1nc2ncccc2[nH]1 (configuration not stated) | / | . | / | .
CCOC(=O)c1nn(-c2ccc(F)cc2)c(=O)cc1OCC(=O)Nc1ccc(F)c(F)c1 | . | . | / | .
COc1ccc(/C=N/NC(=O)C2(C)NC(C)(C)Cc3ccccc32)cc1 (configuration not stated) | . | . | . | /
COc1ccc(Cc2nc(-c3ccc(-n4cccc4)cc3)no2)cc1 | . | . | . | .
Cc1cc(F)ccc1NC(=O)c1csc2c1CCC(C)C2 (configuration not stated) | / | . | / | .
Cc1nn(CC(=O)N2CCC(N3CCCCC3)CC2)c(=O)c2c1sc1ccccc12 | . | . | . | .
Cc1ccc(-n2nnnc2C(Cl)c2nnnn2-c2ccc(C)cc2)cc1 | . | . | . | 25µM
Cc1ccccc1N1CCN(CC(=O)Nc2nc(C)c(C(=O)N(C)C)s2)CC1 | . | . | ? | .
Cn1c(=O)cc(OCC(=O)N2CCN(C3CCCCC3)CC2)c2ccccc21 | 0.89µM | ? | . | .
COc1ccc(NC(=O)c2c(NCc3ccc(C)o3)sc3c2CCC(C)C3)c(OC)c1 (configuration not stated) | / | . | / | 28µM
